# tim23-1 inh – tim23-1 yeast growth inhibition; inhibition, % at 20 µM; S. cerevisiae tim23-1 growth, BacTiter-Glo luminescence, 24 h; actives 1.3% (n = 330,000);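 active = growth inhibition of the mutant yeast at or above 50%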;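 also: temperature-sensitive mutant grown at 25 °C; plate controls were DMSO-treated mutant yeast for no effect and medium wells lacking yeast for full effect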
# PfHsp90 yeast 2 – growth inhibition of yeast expressing Plasmodium Hsp90; inhibition, % at 9.4 µM; AID 504621; S. cerevisiae expressing PfHsp90, BacTiter-Glo ATP, 48 h; yeast lacking PDR1 and PDR3 efflux regulators; actives 0.32% (n = 310,000);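 active = every replicate shows inhibition above about 80%, whatever the replicate mean, limit read from the data; inconclusive = mean inhibition reaches the set limit but some replicate falls short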;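 also: 0% = DMSO neutral controls and 100% = 20 µM radicicol positive controls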
# tim10-1 inh – growth inhibitors of tim10-1 mutant yeast. S. cerevisiae tim10-1 ts strain growth, BacTiter-Glo, 24 h. inhibition, % at 20 µM. actives 2.2% (n = 330,000). AID 463190;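 active = inhibition of at least 40%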;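 also: mutant grown at 25 °C; 0% = DMSO wells with yeast and 100% = wells holding no yeast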
# NALP1 inh – blocks the NALP1 inflammasome reconstituted in yeast | inhibition, % at 10 µM | actives 0.61% (n = 280,000) | S. cerevisiae NALP1/ASC/caspase-1 growth, X-gal OD620, 72 h; in the data active = inhibition mostly above about 24%, no sharp cut-off; inactive = mostly below about 32%
# NLRP3 yeast inh – inhibitors of NALP3 inflammasome in yeast; Yeast reconstituted NLRP3/ASC/caspase-1, beta-gal luminescence, 24 h; inhibition, % at 10 µM; actives 0.39% (n = 330,000); AID 2825;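 active = inhibition of 50% or more; inactive = inhibition below 50%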;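 also: plate controls were induced DMSO wells for no effect and uninduced yeast grown without galactose for full effect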
# TIM10 inh – TIM10 yeast growth inhibition; S. cerevisiae TIM10 strain growth, BacTiter-Glo luminescence, 24 h; inhibition, % at 10 µM; actives 1.4% (n = 330,000); AID 463195;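 active = inhibition of 40% or more at the single tested concentration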;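 also: wild-type TIM10 isogenic control strain grown at permissive 25 °C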
# tim10-1 confirm – confirmation of tim10-1 mutant yeast growth inhibitors; shares compounds with tim10-1 inh; S. cerevisiae tim10-1 ts strain growth, BacTiter-Glo, 24 h; inhibition, % at 20 µM; actives 56% (n = 7,400);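 active = inhibition of yeast growth at or above a set limit in either of two repeat tests at 20 µM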;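 also: tim10-1 mutant grown at permissive 25 °C to find synthetic lethal compounds; 0% = DMSO yeast wells and 100% = medium wells without yeast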
# TIM10 conf – confirmation of TIM10 yeast growth inhibitors. shares compounds with TIM10 inh. S. cerevisiae tim10 strain growth, BacTiter-Glo luminescence, 24 h. inhibition, % at 10 µM. actives 63% (n = 4,600);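 active = inhibition of yeast growth at or above a set limit in either of two replicates at 10 µM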;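 also: this counterscreen used the strain with wild-type TIM10; 0% = yeast with DMSO and 100% = medium wells lacking yeast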
# * marks the source's active call; other numbers are inactive results; ? = inconclusive; . = no result given. Shown are actives, neighbours in structure and some others; about 4.2% of the full set was active somewhere.
SMILES,tim23-1 inh,PfHsp90 yeast 2,tim10-1 inh,NALP1 inh,NLRP3 yeast inh,TIM10 inh,tim10-1 confirm,TIM10 conf
COC(=O)/C(=C\c1ccc([N+](=O)[O-])o1)NC(=O)c1ccccc1,6,-1,45*,-9,-6,44*,40*,32*
CN(CCCNC(=O)c1cc2c(Cl)nc3ccccc3c2s1)Cc1ccccc1,11,1,53*,20,29,43*,41*,44*
Cc1ccc(C(=O)Nc2ccc(S(=O)(=O)N3CCc4ccccc43)cc2)o1,47,1,49*,23,-1,52*,33*,43*
CCC(O)(c1ccc(OC)cc1)C(CN1CCOCC1)c1ccccc1 (centres undefined),30,-35,8,-4,11,23,.,.
COc1cc(/C=C2\SC(c3ccc(C)cc3)=NC2=O)ccc1O,50,-8,52*,1,18,46*,31*,43*
O=C(CN1CCN(c2ccccc2O)CC1)NNC(=O)c1ccc(Cl)cc1,5,-3,-10,13,-1,-4,.,.
COc1ccccc1C(=O)Nc1ccc(S(=O)(=O)Nc2cnc3ccccc3n2)cc1,18,-32,4,4,28,5,.,.
O=C1NC(=O)c2c(Br)c(Br)c(Br)c(Br)c21,.,-8,.,.,.,.,.,.
COc1cccc(C(=O)Nc2ccc(-n3nncc3C(C)(C)C)cc2)c1,31,.,34,-6,14,22,.,.
N/C(=N\OC(=O)Cc1cccc2ccccc12)c1ccccn1,10,-1,60*,38,14,43*,49*,38*
CN(C(=O)COC(=O)c1ccc2c(c1)OCCO2)c1ccccc1,48,9,44*,14,3,50*,48*,43*
O=C(c1ccco1)N1CCN(C(=O)c2cc3sccc3n2Cc2ccccc2)CC1,47,2,42*,8,-1,43*,43*,34*
COc1ccc2c(c1)c1nnc(SC)nc1n2C,43,.,63*,0,40,81*,66*,81*
CCOc1ccc2cc(/C=C/C(=O)c3ccco3)c(Cl)nc2c1,49,.,49*,-5,33,42*,36*,14
Cc1ccc([N+](=O)[O-])cc1NC(=S)NC(=O)C(C)(C)C,26,-5,16,-8,28,15,.,.
Cc1ccccc1C(=O)NNC(=O)C1CC(=O)N(Cc2ccccc2)C1 (centres undefined),-10,.,-13,.,-1,4,.,.
S=C(Nc1ccc(Cl)cc1)NC1CCCCC1,23,1,7,3,42,3,.,.
O=C(NC(=S)Nc1cccc2cc(O)ccc12)c1ccco1,22,-12,29,-4,2,3,.,.
CCOC(=O)C(C(=O)OCC)c1cc(Br)c2noc3c2c1C(=O)c1ccccc1-3,46,19,42*,28,17,44*,39*,27
O=C(O)CCC(=O)Nc1ccc(N=Nc2ccccc2)cc1,.,.,.,3,.,.,.,.
CSCCC(NS(=O)(=O)c1ccc(C)cc1C)C(=O)Nc1cccnc1 (centres undefined),2,.,4,.,15,-4,.,.
Cc1noc(-c2ccc(C(F)(F)F)cc2)c1NC(=O)Nc1ccc(Cl)cc1,13,.,22,.,11,13,.,.
Cc1cc2c3c(c1)C(C)CC(C)(C)N3C(=O)C2=C(C#N)C#N (centres undefined),-44,8,57*,.,14,59*,46*,49*
O=C(CCCCl)NC(=S)Nc1cc(C(F)(F)F)ccc1N1CCOCC1,48,-21,53*,16,4,57*,48*,50*
CN1/C(=C\C(=O)Nc2cccc(Cl)c2)C(C)(C)c2ccccc21,47,-2,40*,33,15,41*,34*,43*
SMILES,tim23-1 inh,PfHsp90 yeast 2,tim10-1 inh,NALP1 inh,NLRP3 yeast inh,TIM10 inh,tim10-1 confirm,TIM10 conf
O=C(CS(=O)c1ccccc1[N+](=O)[O-])Oc1ccc(Br)cc1 (centres undefined),45,10,81*,14,11,51*,64*,54*
CC(C)(C)c1ccc(OCC(=O)NNC(=S)NC(=O)c2ccco2)c(Br)c1,27,-58,22,11,43,32,.,.
c1ccc(Nc2cccc(Nc3ccccc3)n2)cc1,39,-6,64*,18,28,60*,57*,-10
COC(=O)C1CCN(C(=O)c2sc3nc(-c4ccc(F)cc4)cn3c2C)CC1,40,5,70*,.,4,55*,64*,35*
Cc1ccccc1-c1cc(-c2ccccc2O)n[nH]1,44,-7,45*,-3,7,65*,14,6
c1ccc(N2CCCCC2)c(Nc2nc3ccccc3n3cnnc23)c1,28,18,16,11,-1,13,.,.
C/C(=N\NC(=S)NCc1ccccc1)c1ccccc1,31,-16,47*,16,-10,44*,44*,40*
Cc1cccnc1NC(=O)c1cccc(NC(=O)CC2SC(N3CCCCC3)=NC2=O)c1 (centres undefined),-6,-8,-1,.,-3,9,.,.
COCCCn1c(SCC(=O)n2c(C)c(C)c3ccccc32)nnc1-c1ccoc1C,34,13,44*,10,17,40*,33*,-6
CCc1ccccc1NS(=O)(=O)Cc1ccccc1,18,-3,-1,22,10,16,.,.
COc1ccc(C(=O)C(CN2CCOCC2)c2ccccc2)cc1 (centres undefined),23,11,55*,6,36,48*,54*,66*
CCn1nnnc1SCC(=O)NC1Cc2ccccc2C1,-4,-3,0,.,15,0,.,.
COc1cc(/C=C2\SC(=S)N(CCCCC(=O)O)C2=O)ccc1OS(=O)(=O)c1ccc(C)cc1,40,-4,33,.,21,10,.,.
N#C/C(C(=O)Nc1ccc(Cl)cc1)=C(/S)Nc1ccccc1,17,73,69*,19,20,45*,60*,56*
CC(=O)OC1CCC2(C)C(=CCC3C2CCC2(C)C3CC3OC4(CCC(C)CN4)C(C)C32)C1 (centres undefined),42,11,41*,.,2,44*,34*,22
COc1ccc(Cl)cc1/C=C1/C(=O)ON=C1C,17,-1,22,12,7,-1,.,.
COc1ccccc1-c1c(C)nn2c(N3CCCCCC3)cc(C)nc12,49,11,56*,25,33,41*,41*,34*

# Screening results as filed in PubChem.
